This note sets out measurements from PubChem BioAssay (NCATS).

Experiment [1] is described as follows: Quantitative High-Throughput drug screen in 47 multiple myeloma cell lines against the NCATS MIPE library collection: LP1_DSMZ cell viability assay (AID 1918982). Note: nearly all actives have a fitted effect of over 35% in size. Summed up: (§1)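 ATP-based luminescence (CellTiter-Glo, 5 min RT incubation) quantified surviving cells following two days' treatment with MIPE 4.0 agents at 37 °C, 5% CO2.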
Experiment [2] can be described thus: Quantitative High-Throughput drug screen in 47 multiple myeloma cell lines against the NCATS MIPE library collection: KMS28PE_JCRB cell viability assay (AID 1918983). Note: nearly all actives have a fitted effect of over 35% in size. Summed up: as §1
Experiment [3] can be described thus: Quantitative High-Throughput drug screen in 47 multiple myeloma cell lines against the NCATS MIPE library collection: L363_DSMZ cell viability assay (AID 1918984). Note: nearly all actives have a fitted effect of over 40% in size. The conditions noted are these: L363 myeloma viability, CellTiter-Glo ATP luminescence, 48 h; viability (% of control): at 45.8 µM (top of the series). Summed up: as §1
In general terms: Cellular ATP, detected with luciferase, serves as a proxy for viable cell number.

Experiment [4] is described as follows: Quantitative High-Throughput drug screen in 47 multiple myeloma cell lines against the NCATS MIPE library collection: KMS34_JCRB cell viability assay (AID 1918985). Note: nearly all actives have a fitted effect of over 40% in size. Summed up:
as §1

A short description of experiment [5]: Quantitative High-Throughput drug screen in 47 multiple myeloma cell lines against the NCATS MIPE library collection: SKMM1_PLB cell viability assay (AID 1919863). Note: nearly all actives have a fitted effect of over 35% in size. The settings on record: SKMM1 myeloma viability, CellTiter-Glo ATP, 48 h; viability: hits give low values. Summed up: as §1
A short description of experiment [6]: Quantitative High-Throughput drug screen in 47 multiple myeloma cell lines against the NCATS MIPE library collection: U266_ATCC cell viability assay (AID 1919864).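 For viability (% of DMSO control): 0% = media-only wells without cells and 100% = DMSO-only wells.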 Note: nearly all actives have a fitted effect of over 35% in size. Summed up: as §1
Experiment [7] is described as follows: Quantitative High-Throughput drug screen in 47 multiple myeloma cell lines against the NCATS MIPE library collection: XG6_PLB cell viability assay (AID 1919865).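 For viability (% of control): 100% = DMSO-only wells and 0% = media-only wells.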 Note: nearly all actives have a fitted effect of over 40% in size. The method, boiled down:
as §1

Experiment [8] is described as follows: Quantitative High-Throughput drug screen in 47 multiple myeloma cell lines against the NCATS MIPE library collection: XG1_PLB cell viability assay (AID 1919866). Note: nearly all actives have a fitted effect of over 35% in size. Summed up:
as §1

Experiment [9] is described as follows: Quantitative High-Throughput drug screen in 47 multiple myeloma cell lines against the NCATS MIPE library collection: VP6_DJ cell viability assay (AID 1919867).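 For viability (% of DMSO): 100% = DMSO-only wells and 0% = wells with media alone.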 Note: nearly all actives have a fitted effect of over 40% in size. The method, boiled down:
as §1

Experiment [10] in a line: Quantitative High-Throughput drug screen in 47 multiple myeloma cell lines against the NCATS MIPE library collection: UTMC2_PLB cell viability assay (AID 1919868). Note: nearly all actives have a fitted effect of over 55% in size. The settings on record: CellTiter-Glo ATP luminescence, 48 h; viability (% of DMSO control): at 45.8 µM (top of the series). The method, boiled down:
as §1

Experiment [11] in a line: Quantitative High-Throughput drug screen in 47 multiple myeloma cell lines against the NCATS MIPE library collection: PE2_PLB cell viability assay (AID 1919869).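 For viability (% of control): 100% = DMSO-only wells and 0% = cell-free media-only wells.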 Note: nearly all actives have a fitted effect of over 35% in size. Summed up: as §1
Experiment [12] in a line: Quantitative High-Throughput drug screen in 47 multiple myeloma cell lines against the NCATS MIPE library collection: PCM6_Riken cell viability assay (AID 1919870).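 For viability (% of control): 100% = DMSO-only wells and 0% = media-only wells.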 Note: nearly all actives have a fitted effect of over 30% in size. The method, boiled down:
as §1

A short description of experiment [13]: Quantitative High-Throughput drug screen in 47 multiple myeloma cell lines against the NCATS MIPE library collection: OPM2_DSMZ cell viability assay (AID 1919872). Note: nearly all actives have a fitted effect of over 30% in size. The method, boiled down:
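Relative luminescence from CellTiter-Glo served as the viability signal, referenced to DMSO-treated (100%) and cell-free medium (0%) controls. Treatment lasted 48 hours at 37C with 500 cells per well.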

A short description of experiment [14]: Quantitative High-Throughput drug screen in 47 multiple myeloma cell lines against the NCATS MIPE library collection: KMS28BM_JCRB cell viability assay (AID 1919874). Note: nearly all actives have a fitted effect of over 35% in size. The method, boiled down:
as §1

Experiment [15] in a line: Quantitative High-Throughput drug screen in 47 multiple myeloma cell lines against the NCATS MIPE library collection: OPM1_PLB cell viability assay (AID 1918989).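 For viability (% of control): 100% = DMSO-only wells and 0% = media-only wells.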 Note: nearly all actives have a fitted effect of over 40% in size. Summed up:
as §1

The nature of experiment [16]: Quantitative High-Throughput drug screen in 47 multiple myeloma cell lines against the NCATS MIPE library collection: KMS11_JCRBsus cell viability assay (AID 1919873).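 For viability (% of control): 100% = DMSO-only wells and 0% = media-only wells without cells.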 Note: nearly all actives have a fitted effect of over 50% in size. Summed up:
as §1

A short description of experiment [17]: Quantitative High-Throughput drug screen in 47 multiple myeloma cell lines against the NCATS MIPE library collection: OCIMY5_PLB cell viability assay (AID 1918988). Note: nearly all actives have a fitted effect of over 65% in size. The method, boiled down: as §1
A short description of experiment [18]: Quantitative High-Throughput drug screen in 47 multiple myeloma cell lines against the NCATS MIPE library collection: RPMI8226_ATCC cell viability assay (AID 1919871). Note: nearly all actives have a fitted effect of over 30% in size. Summed up: as §1
Experiment [19] is described as follows: Quantitative High-Throughput drug screen in 47 multiple myeloma cell lines against the NCATS MIPE library collection: OCIMY7_PLB cell viability assay (AID 1918987). Note: nearly all actives have a fitted effect of over 65% in size. The settings on record: OCI-MY7 myeloma viability, CellTiter-Glo ATP, 48 h; viability (% of DMSO): at 45.8 µM (top of the series). The method, boiled down: as §1

Structures are written as SMILES. Records with an inconclusive call do not appear. Values without a mark were called inactive. Active and inactive are the calls of the source. Calls come from the whole dose curve; as a rule, active = well fitted cell-killing curve with a large enough effect; inconclusive = small, poorly fitted or top-dose-only effect, or effect the other way; inactive = no such curve, though single readings can be large or run the other way.
Potency is the fitted concentration of half-maximal effect.

Take `CN1C(=O)C(Cc2c[nH]c3ccccc23)NC1=S` (configuration not stated): the Potency entry in [1], in experiment [2], in [3], in experiment [4], in experiment [7] and in experiment [8] was “inactive” throughout. In addition, the Potency entry in experiment [11], in [13] and in [14] was “inactive” each time. Moreover, the Potency in experiment [5] is 418 nM (active); in experiment [6], 5900 nM (active); in [9] it was 7430 nM (active); in [10] it was 2960 nM (active); in experiment [12], 3720 nM (active).
Take `CN[C@H]1[C@@H](O[C@@H]2[C@H](O[C@@H]3[C@@H](O)[C@@H](O)[C@@H](N=C(N)N)[C@@H](O)[C@@H]3N=C(N)N)O[C@H](C)[C@@]2(O)C=O)O[C@@H](CO)[C@@H](O)[C@H]1O`: the Potency result in [1], in experiment [2], in experiment [4], in [15], in experiment [6] and in [7] was “inactive” throughout. Also, the Potency entry in experiment [11], in [12], in experiment [13] and in [16] was “inactive” each time. Moreover, the figures for the Potency in experiment [3] and in [5] were 5.3 nM (active) and 946 nM (active), respectively.
On to `Nc1ccn([C@@H]2O[C@H](CO)[C@@H](O)[C@H]2O)c(=O)n1`, for which the Potency result in experiment [1], in [2], in experiment [3], in experiment [17], in experiment [15] and in [8] was “inactive” each time. Also, the Potency result in [11], in experiment [12], in experiment [18], in experiment [13], in experiment [16] and in experiment [14] was “inactive” in each case. In experiment [5], the viability is 113%. For the same molecule, the Potency in experiment [10] is 1 nM (active).
As for `CC1=C(C(=O)Nc2cc3cn[nH]c3cc2F)C(c2ccc(C(F)(F)F)cc2)CC(=O)N1` (configuration not stated), the Potency entry in experiment [1], in [2], in experiment [3], in experiment [4], in [17] and in [15] was “inactive” in each case. The Potency entry in experiment [6], in [7], in [11], in experiment [18], in [13] and in experiment [16] was “inactive” throughout. Besides, in experiment [14], the Potency result was “inactive”. Also, the viability in [5] is 160%. Moreover, the Potency in experiment [10] was 8330 nM (active); in experiment [12], 10500 nM (active).
For the molecule `CC(=O)Nc1cccc(-n2c(=O)n(C3CC3)c(=O)c3c(Nc4ccc(I)cc4F)n(C)c(=O)c(C)c32)c1`, the Potency entry in [1], in experiment [4], in experiment [17] and in experiment [14] was “inactive” in each case. Further, the Potency in experiment [2] is 8330 nM (active); in experiment [3] it was 5900 nM (active); in experiment [19] it was 13.2 nM (active); in [15], 296 nM (active); in experiment [5], 3720 nM (active); in experiment [6] it was 1480 nM (active). Besides, the Potency was 332 nM (active) in experiment [7], 41.8 nM (active) in experiment [8] and 296 nM (active) in experiment [11].
Turning to `C[C@]12CC[C@@H]3c4ccc(O)cc4CC[C@H]3[C@H]1[C@@H](O)[C@@H](O)[C@H]2O`, the Potency result in experiment [1], in experiment [2], in [3], in experiment [4], in [15] and in experiment [9] was “inactive” each time. Besides, the Potency entry in [11] and in experiment [13] was “inactive” in each case. Moreover, the Potency in experiment [7] and in [8] was 14800 nM (active) in each case.
For the molecule `CN(C)c1ccc(-c2nc3ncc(Cl)c(N4CCN(CC(=O)Nc5nccs5)CC4)c3[nH]2)cc1`, the Potency entry in [1], in experiment [3], in experiment [9] and in experiment [12] was “inactive” each time. The Potency in experiment [2] was 5260 nM (active); in experiment [19], 1660 nM (active); in experiment [17], 5260 nM (active); in experiment [15], 1870 nM (active); in experiment [5] it was 14800 nM (active); in [6] it was 2960 nM (active). Also, the Potency in experiment [7] is 2640 nM (active); in experiment [11] it was 1320 nM (active); in experiment [18] it was 4180 nM (active); in experiment [16] it was 833 nM (active).
Consider `CCN(CCO)CCCOc1ccc2c(Nc3cc(CC(=O)Nc4cccc(F)c4)[nH]n3)ncnc2c1`, for which the Potency result in [1], in experiment [2], in [3], in [4], in experiment [15] and in [6] was “inactive” throughout. The Potency result in [9], in experiment [11], in experiment [12], in experiment [18], in experiment [13] and in experiment [16] was “inactive” throughout. The Potency in experiment [19] is 1050 nM (active); in experiment [17], 264 nM (active); in experiment [7] it was 16600 nM (active); in experiment [8], 41.8 nM (active); in experiment [10] it was 74.3 nM (active); in [14], 37.2 nM (active). Besides, the viability in [5] is 116%.
Consider `CC[C@]1(O)C[C@H]2CN(CCC3=c4ccccc4=N[C]3[C@@](C(=O)OC)(c3cc4c(cc3OC)N(C)[C@H]3[C@@](O)(C(N)=O)[C@H](O)[C@]5(CC)C=CCN6CC[C@]43[C@@H]65)C2)C1`, for which the Potency was 8.3 nM (active) in experiment [1]; 2.3 nM (active) in [2]; 132 nM (active) in [3]; 5.3 nM (active) in experiment [4]; 66.2 nM (active) in experiment [19]; 14.8 nM (active) in [5]. The Potency is 93.5 nM (active) in [6], 5.3 nM (active) in experiment [10], 132 nM (active) in [18] and 7.4 nM (active) in [13]. In addition, the Potency result in experiment [7] was “inactive”.
Turning to `CN(C)CCCNC(=O)c1ccc(-c2cc(O)c3ncccc3c2)cc1`, the Potency in [1] was 8330 nM (active); in experiment [2], 9350 nM (active); in experiment [3], 20900 nM (active); in experiment [17], 20900 nM (active); in experiment [15] it was 16600 nM (active); in [5], 14800 nM (active). In addition, the values for the Potency in experiment [6], in experiment [18] and in experiment [16] were 20900 nM (active), 18700 nM (active) and 23500 nM (active), respectively. For the same molecule, the Potency result in [12] is “inactive”.
On to `O=C(O)c1ccc(O)c2ncc(N3CCOCC3)cc12`, for which the Potency in experiment [1] is 20900 nM (active); in experiment [3], 20900 nM (active); in [17] it was 13200 nM (active); in experiment [5], 18700 nM (active); in experiment [11], 16600 nM (active). Besides, the Potency result in [2], in experiment [15], in experiment [12] and in experiment [13] was “inactive” in each case.

As usually defined, the viability is a read-out of living cells in per cent, often relative to untreated cells.
